Source: PubChem
The entries come from a sample that favours hits as a whole.
CHX counter = Cycloheximide Counterscreen for Small Molecule Inhibitors of Shiga Toxin. cell reporter, cycloheximide protein synthesis inhibition counterscreen. AID 2314, 2010. 300,000 compounds, 12% hits. max response, %; in the data active = max response mostly above about 13%, no sharp cut-off; inactive = mostly below about 14%; note: read at 38.3 µM for the half of the compounds with a filed dose; 0% is about no effect
LmPK inhibitor = qHTS Assay for Inhibitors of Leishmania Mexicana Pyruvate Kinase (LmPK) | Q27686 | purified LmPK, Kinase-Glo ATP luminescence, 1 h | Potency, µM (titrated, usually from 57.5 µM), for the others: top-dose activity change, negative = inhibition, hits mostly inhibitors | 290,000 compounds, 0.37% hits | AID 1721, 2009; note: potency is the fitted concentration of half-maximal effect; % is set by controls: 0 for no effect and ±100 for the full control effect
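Screened at intermediate enzyme activity to detect both inhibitors and activators: LmPK at 0.1 nM, with a 0.5 nM enzyme column as activation reference. PEP 0.5 mM, ADP 0.1 mM; ATP detected by luminescence after 1 h.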
RE007 growth inh = qHTS Assay for Inhibitors of the HIV-1 protein Vpr; S. pombe RE007 Vpr strain, BacTiter-Glo ATP luminescence, 24 h; Potency, µM (titrated, usually from 92.2 µM), for the others: at the highest dose activity change, negative = less growth, actives largely listed as inhibitors; 360,000 compounds, 0.21% hits; active = well fitted falling curve with a large enough effect; inconclusive = small, poorly fitted or top-dose-only effect; inactive = no such curve, though single readings can be large or run the other way; note: potency is the fitted concentration of half-maximal effect; % is set by controls: 0 for no effect and ±100 for the full control effect; nearly all actives have a fitted effect of over 50% in size
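Fission yeast strain RE007, carrying one chromosomally integrated HIV-1 vpr copy, was seeded at OD 0.01 in PMG+AL medium with 23 nL pinned compound. After 24 h at 30 °C and 99% humidity, viability was read by BacTiter-Glo luminescence.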
Giardia FBPA inh = qHTS Assay for Inhibitors of Fructose-1,6-bisphosphate Aldolase from Giardia Lamblia. A8B2U2. 290,000 compounds, 0.71% hits. AID 2451, 2010. Potency, µM (top dose mostly 59.6 µM), inactives show at the top dose activity, negative = inhibition, actives largely listed as inhibitors. purified Giardia FBPA; note: potency is the fitted concentration of half-maximal effect; % is set by controls: 0 for no effect and ±100 for the full control effect; nearly all actives have a fitted effect of over 55% in size
Target sequence (A8B2U2 whole entry, looked up): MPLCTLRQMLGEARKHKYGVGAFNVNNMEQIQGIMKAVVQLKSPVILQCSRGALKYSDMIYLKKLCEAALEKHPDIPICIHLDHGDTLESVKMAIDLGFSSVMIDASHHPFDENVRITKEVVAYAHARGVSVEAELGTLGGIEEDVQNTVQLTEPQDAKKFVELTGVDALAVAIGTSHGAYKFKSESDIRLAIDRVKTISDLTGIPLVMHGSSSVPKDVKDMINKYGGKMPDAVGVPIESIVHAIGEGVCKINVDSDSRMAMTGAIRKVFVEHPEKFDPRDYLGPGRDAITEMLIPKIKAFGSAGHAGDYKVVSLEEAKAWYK
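Giardia FBPA (40 nM reagent) was preincubated 10 min at RT with compound (up to 57.5 uM final), then substrate plus GAPDH/TPI/NAD/arsenate coupling system with diaphorase/resazurin was added; resorufin fluorescence (525/598 nm) was read after 20 min.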
Shiga inhibitor = A qHTS for Small Molecule Inhibitors of Shiga Toxin; Vero cells, Shiga toxin protein synthesis inhibition reporter; inhibition, % at 38.7 µM; 290,000 compounds, 9.2% hits; AID 2315, 2010; in the data active = inhibition mostly above about 28%, no sharp cut-off; inactive = mostly below about 43%; note: 0% is about no effect
Tb PYK inh = qHTS of Trypanosoma Brucei Inhibitors; TbPYK enzyme, Kinase-Glo Plus ATP luminescence, 45 min; Potency, µM (doses to about 76.8 µM), for inactives: top-dose activity, negative = inhibition, most hits filed as inhibitors; 410,000 compounds, 0.12% hits; AID 624173, 2012; note: potency is the fitted concentration of half-maximal effect; % is set by controls: 0 for no effect and ±100 for the full control effect; nearly all actives have a fitted effect of over 50% in size
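Assay buffer: 50 mM TEA pH 7.2, 100 mM KCl, 10 mM MgCl2, 0.05% BSA, 0.01% Tween-20. Pyruvate kinase from T. brucei plus substrate met compound, then ADP (130 uM final). Luminescence was read post 45 min RT.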
The depositor's hits bear a star; ? = inconclusive; . = no result shown; [ ] = dose if it differs, or a comment. Unless noted, calls come from the whole dose curve; as a rule, active = well fitted curve in the direction sought with a large enough effect; inconclusive = small, poorly fitted or top-dose-only effect, or another doubt; inactive = no such curve, though single readings can be large; an effect the other way counts as inactive or inconclusive.

SMILES	CHX counter	LmPK inhibitor	RE007 growth inh	Giardia FBPA inh	Shiga inhibitor	Tb PYK inh
COc1ccc(Cc2nc3ccc(C(=O)N4CCC[C@H]4CO)cc3o2)cc1	-3.4	5.2%	?	4.2%	25.2	-9.4%
CC(=O)N1c2ccccc2C(=O)C1N1CCN(c2cccc(C)c2C)CC1 (configuration not stated)	.	.	.	.	.	8.1%[15.4 µM]
COc1ccc(/C=N/NC(=O)Cc2cccs2)cc1	62.5*	0.2%	-8.0%	0.6%	63.8*	4.2%
O=C(CS(=O)(=O)Cc1ccccc1)N1CCc2ccccc2C1	16.1*	1.4%	-16.0%	-16.7%	39.6	-2.3%
COc1cc(SC)ccc1C(=O)Nc1cccc(C2OCCCO2)c1	31.6*	-2.3%	4.7%	-6.8%	70.7*	-3.1%
ClC[C@H]1CO1 (tested in a mixture with another compound)	.	.	.	.	.	-8.8%
CC1CCN(CC(=O)Nc2ccc(Cl)cc2[N+](=O)[O-])CC1	17.9*	-9.3%	4.2%	-3.9%	16.5	1.5%
CN(Cc1ccccc1)C(=O)COC(=O)c1cncc(Br)c1	14.1	-4.2%	11.2%	-0.2%	21.1	0.8%
COC(=O)C(NC=O)C(O)(Cc1ccccc1)C(F)(F)F (configuration not stated)	56.5*	-3.8%	-19.5%	12.8%	73.7*	0.3%
COC(=O)c1ccn(Cc2ccccc2Cl)n1	43.7*	6.9%	15.5%	4.9%	63.5*	2.2%
CCCn1cnc2cc(NCc3cccc(OC)c3)ccc21	23.7*	-1.3%	-7.2%	-16.8%	34.8*	-20.7%
COC(=O)CCCNC(=O)c1ccc2nc(Cc3ccc(OC)cc3)oc2c1	13.8*	3.2%	14.9%	-1.3%	60.4	-0.4%
O=C(CCC1CCN(Cc2ccccc2)CC1)c1ccc2c(c1)NCCCC2	.	.	.	.	.	-5.9%
Cc1cc(C)c(NC(=O)C2CCCN(C(=O)c3cnn(-c4ccccc4)c3-n3cccc3)C2)c(C)c1 (configuration not stated)	.	.	.	.	.	-1.6%
N#C/C(=C\c1c[nH]c2ccccc12)C(=O)NC1CCCC1	22.4*	9.5%	-1.0%	-0.5%	41.9*	3.3%
COc1ccc(N2CC(NC(=O)c3ccc(OC(C)C)cc3)CC2=O)cc1 (configuration not stated)	.	.	.	.	.	-3.2%
COc1cccc(/C=C2\N=C(c3cncc(Br)c3)OC2=O)c1	24.7*	-0.5%	2.0%	10.7%	-4.1	-10.5%
Cc1ccc(C)c(NC(=S)NNC(=O)c2csc(C)c2C)c1	17.9*	-6.2%	17.5%	9.7%	22.0*	-7.1%
O=C(Nc1ccc(F)c(F)c1)c1oc2ccccc2c1NC(=O)C1CCCO1 (configuration not stated)	12.7	0.8%	19.5%	2.8%	13.1	-4.5%
COc1ccc(CCNC(=O)CCc2c(C)nc3c4c(C)cc(C)nc4nn3c2C)cc1OC	.	.	.	.	.	-1.7%
O=C(CN1C(=O)/C(=C/c2cccc(Br)c2)SC1=S)NCCCN1CCOCC1	8.3	0.6%	-14.1%	.	16.0	2.4%
COC(=O)c1cccc(C(=O)Nc2ccc(C)cc2Br)n1	38.2*	0.1%	?	7.4%	64.9*	-4.4%
O=C(Cc1cccs1)Nc1ccc(F)cc1	10.0*	-2.8%	3.3%	7.6%	8.5	2.8%
CS(=O)(=O)c1ccc(C(=O)OCC(=O)Nc2cccnc2Cl)cc1[N+](=O)[O-]	.	.	-3.4%	.	.	3.7%
O=C(Nc1ccccc1)Nc1cccc(C(F)(F)F)c1	29.8*	1.1%	13.3%	2.0%	80.2*	0.7%
SMILES	CHX counter	LmPK inhibitor	RE007 growth inh	Giardia FBPA inh	Shiga inhibitor	Tb PYK inh
O=C(Nc1nc(-c2ccc3c(c2)Cc2ccccc2-3)cs1)c1ccccc1	8.7	-2.1%	-7.0%	8.0%	13.3	-14.4%
Cc1ccc(N=Nc2cc(C)ccc2O)c(C)c1	35.9*	-2.8%	5.5%	1.6%	77.1*	11.0%
COc1ccc(/C=N/Nc2nnc(-c3ncc[nH]3)c3ccccc23)cc1	24.6*	-0.6%	-12.8%	0.0%	78.4*	-11.8%
CC(=O)OCn1ncc(N2CCOCC2)c(Br)c1=O	-3.7	-2.0%	16.0%	6.3%	1.7	-9.4%
CCOc1ccc(C2c3c(oc4ccc(C)cc4c3=O)C(=O)N2c2nc(C)c(C)s2)cc1OC (configuration not stated)	.	.	.	.	.	-3.7%
COC(=O)[C@@H]1[C@@H](C)N(CCc2cc(OC)c(OC)c(OC)c2)C(=O)N[C@H]1c1ccccc1	.	-1.1%[11.5 µM]	.	18.0%[12.9 µM]	.	.
COc1ccc(NC(=O)C2CCN(S(=O)(=O)c3c(C)noc3/C=C/c3ccco3)CC2)cc1	.	.	.	.	.	4.0%
Clc1ccc(CSc2nnc(-c3ccncc3)o2)c(Cl)c1	-3.6	8.5%	-11.4%[3.69 µM]	8.2%	-3.2	.
